We go through three compounds from PubChem BioAssay AID743335 (Broad Institute, 2014).

Calls of active or inactive are those of the source.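 How the source made its calls: active means cell killing, with a fitted half-maximal concentration at or below twice the top valid dose tested; inconclusive means flat curve with moderate signal loss, or a poor fit; inactive means effect in the rising direction, plus the rest.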

The assay can be described thus: cell viability loss in HEK293T cells – ATP luminescence, dry powder, set 11, cytotoxicity control, dose response (AID 743335). The conditions noted are these: ATP luminescence (CellTiter-Glo), 72 h; series mostly up to 15 µM. For orientation: Cellular ATP, detected with luciferase, serves as a proxy for viable cell number.
As to `CCN(CC)c1ccc(S(=O)(=O)N(C)C)cc1C(=O)Nc1ncc(C)s1`, the outcome was inactive.
With `Cc1cnc(NC(=O)c2cc(S(=O)(=O)N(C)C)ccc2N(C)C)s1`, the compound was classed as inactive.
As for `Cc1cnc(NC(=O)c2cc(S(=O)(=O)N3CCCCC3)ccc2N2CCCC2)s1`, the compound was classed as inactive.
